Data from PubChem BioAssay (EPA / NIEHS).
Inconclusive results are not listed. The source made the active and inactive calls. How the source made its calls, unless noted: active means hit-call score of the fitted dose curve at least 0.9, where 1 is the maximum; inactive means score below 0.9.

What was measured:
[1] = ATG_PBREM_CIS: Attagene CIS-FACTORIAL HepG2 Assay for human Phenobarbital-responsive Enhancer Module (PBREM) (AID 2282955); conditions: HepG2 PBREM cis-reporter, Attagene multiplexed transcription; actives raise or lower the signal
In short: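 HepG2, transient MRTU transfection, 24 h dosing; RNA → oligo(dT) RT → PCR → 6-FAM extension → HpaI → CE. Bidirectional fit vs DMSO.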

[2] = biological target: Paired box protein Pax-6 (Homo sapiens) (UniProt P26367); assay: ATG_Pax6_CIS: Attagene CIS-FACTORIAL HepG2 Assay for human Paired Box 6 (PAX6) (AID 2282956); conditions: HepG2 CIS-FACTORIAL PAX6 reporter transcription, RNA readout; actives raise or lower the signal
Chain of Paired box protein Pax-6 (Homo sapiens) (P26367 whole entry, looked up): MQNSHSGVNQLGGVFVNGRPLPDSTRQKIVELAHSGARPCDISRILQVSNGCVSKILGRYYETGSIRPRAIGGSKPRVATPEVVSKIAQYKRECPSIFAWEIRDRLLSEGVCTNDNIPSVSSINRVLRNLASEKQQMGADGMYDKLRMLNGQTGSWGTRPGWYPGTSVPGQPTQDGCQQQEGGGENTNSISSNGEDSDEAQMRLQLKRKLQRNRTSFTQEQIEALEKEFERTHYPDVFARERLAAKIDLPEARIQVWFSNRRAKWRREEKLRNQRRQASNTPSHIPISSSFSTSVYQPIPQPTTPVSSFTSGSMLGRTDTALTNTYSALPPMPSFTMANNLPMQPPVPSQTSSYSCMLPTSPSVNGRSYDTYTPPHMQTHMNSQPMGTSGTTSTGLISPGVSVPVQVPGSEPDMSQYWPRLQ
In short: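 Read-out is reporter transcript level, measured by RT-PCR with fluorescent primer extension and capillary electrophoresis after 24 h dosing of transfected HepG2 cells. Activity in either direction fitted relative to DMSO control.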

[3] = ATG_PXRE_CIS: Attagene CIS-FACTORIAL HepG2 Assay for human Pregnane X Receptor Element (PXRE) (AID 2282957); conditions: HepG2 Attagene CIS-FACTORIAL PXRE reporter, mRNA; actives raise or lower the signal
In short: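 Bidirectional activity, baselined to DMSO, derived from reporter mRNA fluorescence (RT-PCR plus capillary electrophoresis) in HepG2 cells bearing cis-promoter reporter units, 24 h exposure.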

[4] = ATG_PPRE_CIS: Attagene CIS-FACTORIAL HepG2 Assay for human Peroxisome Proliferator-activated Response Element (PPRE) (AID 2282958); conditions: HepG2 PPRE cis-element reporter, Attagene transcription factor profiling; actives raise or lower the signal
In short: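 Transcript-level reporter induction in transfected HepG2 cells after 24 h chemical exposure, quantified by fluorescence from RT-PCR products separated by capillary electrophoresis.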

[5] = ATG_Sox_CIS: Attagene CIS-FACTORIAL HepG2 Assay for human SRY-box transcription factor (SOX) (AID 2282960); conditions: HepG2 Attagene cis-factorial SOX reporter, mRNA; actives raise or lower the signal
In short: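 Cells were transfected with reporter constructs under cis-regulatory promoters, then exposed to chemicals for 24 h. Reporter transcripts were quantified by fluorescence after RT-PCR and capillary electrophoresis; activity was fitted in both directions against DMSO.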

[6] = biological target: Transcription factor Sp1 (Homo sapiens) (UniProt P08047); assay: ATG_Sp1_CIS: Attagene CIS-FACTORIAL HepG2 Assay for human Specificity Protein 1 (Sp1) (AID 2282961); conditions: HepG2 Sp1 cis-reporter transcription, actives raise or lower the signal
Chain of Transcription factor Sp1 (Homo sapiens) (P08047 whole entry, looked up): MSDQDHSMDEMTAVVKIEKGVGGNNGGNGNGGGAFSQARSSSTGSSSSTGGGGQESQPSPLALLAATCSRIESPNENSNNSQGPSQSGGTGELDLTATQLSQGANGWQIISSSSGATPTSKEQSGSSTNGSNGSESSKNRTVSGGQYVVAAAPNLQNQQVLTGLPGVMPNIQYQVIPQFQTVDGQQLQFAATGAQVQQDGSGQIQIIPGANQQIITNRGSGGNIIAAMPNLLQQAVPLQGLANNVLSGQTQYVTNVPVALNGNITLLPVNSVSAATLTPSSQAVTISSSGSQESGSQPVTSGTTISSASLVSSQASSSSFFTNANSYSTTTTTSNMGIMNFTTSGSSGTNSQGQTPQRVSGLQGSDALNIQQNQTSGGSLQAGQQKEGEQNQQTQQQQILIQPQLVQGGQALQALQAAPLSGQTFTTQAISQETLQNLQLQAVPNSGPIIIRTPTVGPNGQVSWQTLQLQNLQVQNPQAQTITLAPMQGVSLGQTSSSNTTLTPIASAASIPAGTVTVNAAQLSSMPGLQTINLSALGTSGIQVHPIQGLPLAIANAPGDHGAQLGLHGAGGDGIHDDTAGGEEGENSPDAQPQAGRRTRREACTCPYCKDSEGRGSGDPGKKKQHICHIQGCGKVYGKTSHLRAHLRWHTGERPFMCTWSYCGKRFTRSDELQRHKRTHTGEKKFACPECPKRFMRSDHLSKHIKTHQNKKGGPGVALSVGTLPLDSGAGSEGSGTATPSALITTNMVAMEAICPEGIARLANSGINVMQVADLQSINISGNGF
In short: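 Measures mRNA induction of an Sp1-linked reporter in HepG2 cells 24 h post-dosing. Multiplexed reporters read by RT-PCR and capillary electrophoresis; DMSO serves as negative control and baseline.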

[7] = ATG_SREBP_CIS: Attagene CIS-FACTORIAL HepG2 Assay for human Sterol Regulatory Element Binding (SREBP) (AID 2282962); conditions: HepG2 Attagene cis-factorial SREBP reporter, mRNA; actives raise or lower the signal
In short: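 Endogenous SREBP activity read as cis-element-driven reporter transcript in transiently transfected HepG2, 24 h post-dosing; quantified via RT-PCR plus capillary electrophoresis of fluorescent fragments. Gain or loss of signal fitted relative to DMSO baseline.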

[8] = ATG_TA_CIS: Attagene CIS-FACTORIAL HepG2 Assay for human TA Basal Promoter (AID 2282964); conditions: HepG2 Attagene CIS-factorial TA basal promoter reporter; actives raise or lower the signal
In short: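 Multiplexed mRNA reporter assay, HepG2, 24 h. Reporter cDNA amplified, 6-FAM primer-extended, HpaI-cut, CE-sized; DMSO = negative control and baseline.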

[9] = ATG_TCF_b_cat_CIS: Attagene CIS-FACTORIAL HepG2 Assay for human T-Cell-Factor with beta-catenin (TCF/b-cat) (AID 2282965); conditions: HepG2 TCF/beta-catenin cis-reporter transcription, actives raise or lower the signal
In short: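 Cells of the HepG2 line carry transiently transfected reporter units whose promoters respond to endogenous factors. Twenty-four hours post-dosing, reporter mRNA induction is measured by fluorescent RT-PCR and capillary electrophoresis, with DMSO as baseline.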

[10] = ATG_TAL_CIS: Attagene CIS-FACTORIAL HepG2 Assay for human TAL Basal Promoter (AID 2282966); conditions: HepG2 Attagene cis-factorial TAL promoter reporter; actives raise or lower the signal;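 further: background control endpoint measuring basal TAL promoter reporter mRNA not a specific factor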
In short: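 Human hepatoma HepG2 cells, transfected with promoter-regulated reporter units, were treated 24 h. Reporter transcript levels, measured through RT-PCR and capillary electrophoresis, were fitted for gain or loss relative to DMSO.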

[11] = ATG_TGFb_CIS: Attagene CIS-FACTORIAL HepG2 Assay for human Transforming Growth Factor (TGF) (AID 2282967); conditions: HepG2 Attagene CIS TGFb reporter, mRNA transcription; actives raise or lower the signal
In short: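 Transcript-level reporter readout: HepG2 transfectants, 24 h exposure, RNA to cDNA, reporter-specific PCR, fluorescent primer extension, capillary sizing against ROX standards. Gain- or loss-of-signal relative to DMSO.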

[12] = biological target: Nuclear receptor subfamily 1 group I member 3 (Homo sapiens) (UniProt Q14994); assay: ATG_CAR_TRANS: Attagene TRANS-FACTORIAL HepG2 Assay for human Constitutive Androstane Receptor (CAR) (AID 2282969; active means hit-call score of the fitted dose curve at least 0.9, where 1 is the maximum;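 further: activators raise reporter mRNA above DMSO so AC50 marks induction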); conditions: HepG2 Attagene TRANS-FACTORIAL CAR reporter
Chain of Nuclear receptor subfamily 1 group I member 3 (Homo sapiens) (Q14994 whole entry, looked up, the tested form may be a part): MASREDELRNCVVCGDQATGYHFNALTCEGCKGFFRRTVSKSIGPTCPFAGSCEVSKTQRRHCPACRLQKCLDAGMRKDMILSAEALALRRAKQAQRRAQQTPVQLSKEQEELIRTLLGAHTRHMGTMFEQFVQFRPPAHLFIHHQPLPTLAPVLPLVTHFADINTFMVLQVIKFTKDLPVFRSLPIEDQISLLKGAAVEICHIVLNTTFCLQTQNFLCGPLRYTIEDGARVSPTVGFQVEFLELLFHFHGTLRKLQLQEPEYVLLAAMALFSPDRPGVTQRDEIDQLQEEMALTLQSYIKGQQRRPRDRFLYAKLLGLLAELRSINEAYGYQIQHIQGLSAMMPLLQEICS
In short: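 Transiently transfected HepG2, multiplex TRANS reporters (CAR-Gal4 chimera driving GAL4-UAS reporter). 24 h dosing. Readout: reporter transcript by RT-PCR + capillary electrophoresis, fluorescence intensity; positive direction vs DMSO.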

[13] = biological target: Estrogen receptor (Homo sapiens) (UniProt P03372); assay: ATG_ERa_TRANS: Attagene TRANS-FACTORIAL HepG2 Assay for human Estrogen Receptor alpha (ERa) (AID 2282970; active means hit-call score of the fitted dose curve at least 0.9, where 1 is the maximum); conditions: HepG2 Attagene TRANS ERa GAL4 reporter, mRNA
Chain of Estrogen receptor (Homo sapiens) (P03372 whole entry, looked up, the tested form may be a part): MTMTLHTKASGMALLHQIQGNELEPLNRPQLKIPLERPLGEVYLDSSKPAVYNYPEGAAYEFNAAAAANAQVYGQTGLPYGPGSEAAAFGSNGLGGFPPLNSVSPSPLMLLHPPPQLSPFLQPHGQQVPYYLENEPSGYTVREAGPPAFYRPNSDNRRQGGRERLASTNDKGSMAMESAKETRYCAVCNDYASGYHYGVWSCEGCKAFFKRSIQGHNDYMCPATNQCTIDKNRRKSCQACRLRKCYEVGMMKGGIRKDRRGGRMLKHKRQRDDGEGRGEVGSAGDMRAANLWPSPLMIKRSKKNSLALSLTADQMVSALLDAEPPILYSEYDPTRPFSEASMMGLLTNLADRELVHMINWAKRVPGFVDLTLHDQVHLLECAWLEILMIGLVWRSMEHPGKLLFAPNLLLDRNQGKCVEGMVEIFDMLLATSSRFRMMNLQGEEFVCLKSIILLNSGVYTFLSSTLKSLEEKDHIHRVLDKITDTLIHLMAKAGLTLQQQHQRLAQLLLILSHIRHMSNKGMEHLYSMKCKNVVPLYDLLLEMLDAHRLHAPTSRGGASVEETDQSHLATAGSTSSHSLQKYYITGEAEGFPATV
In short: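 Signal derives from fluorescence of labelled reporter PCR fragments separated by capillary electrophoresis. HepG2 cells transiently carrying multiple GAL4-UAS reporter units were treated 24 hours, and induction above DMSO baseline was fitted as activity.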

[14] = biological target: X-box-binding protein 1 (Homo sapiens) (UniProt P17861); assay: ATG_Xbp1_CIS: Attagene CIS-FACTORIAL HepG2 Assay for human X-box Binding Protein 1 (XBP1) (AID 2282972); conditions: HepG2 XBP1 cis-element reporter, Attagene multiplex; actives raise or lower the signal
Chain of X-box-binding protein 1 (Homo sapiens) (P17861 whole entry, looked up): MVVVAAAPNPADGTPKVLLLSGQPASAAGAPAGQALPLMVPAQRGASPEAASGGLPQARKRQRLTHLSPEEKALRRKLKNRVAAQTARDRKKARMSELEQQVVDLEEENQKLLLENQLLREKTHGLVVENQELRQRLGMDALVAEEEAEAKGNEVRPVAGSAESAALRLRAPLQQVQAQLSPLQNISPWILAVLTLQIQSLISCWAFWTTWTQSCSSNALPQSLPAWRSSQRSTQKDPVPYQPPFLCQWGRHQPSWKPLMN
In short: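 Reporter transcripts were quantified by RT-PCR with fluorescent primer extension and capillary electrophoresis after 24 h chemical exposure. Cells: transiently transfected HepG2 carrying cis-regulated reporter constructs; data fitted bidirectionally relative to DMSO.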

[15] = ATG_M_19_TRANS: Attagene TRANS-FACTORIAL HepG2 Assay for M19 Transcription Factor (Internal Marker) (AID 2282974; active means hit-call score of the fitted dose curve at least 0.9, where 1 is the maximum); conditions: HepG2 Attagene TRANS-FACTORIAL M19 internal marker reporter
In short: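 After transfection of HepG2 with GAL4-UAS-driven reporter constructs, cells are dosed for 24 h. Total RNA is reverse-transcribed, reporter sequences PCR-amplified and labelled, then HpaI-digested and sized by capillary electrophoresis.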

[16] = ATG_GAL4_TRANS: Attagene TRANS-FACTORIAL HepG2 Assay for GAL4 (Internal Marker) (AID 2282976; active means hit-call score of the fitted dose curve at least 0.9, where 1 is the maximum); conditions: HepG2 Attagene TRANS GAL4 internal marker reporter
In short: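 Liver HepG2 line bearing multiplexed GAL4-UAS reporter constructs; 24 h chemical treatment. Transcripts were quantified as fluorescent fragments on capillary electrophoresis after RT-PCR and HpaI cut, with activity fitted upward from DMSO.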

[17] = ATG_VDRE_CIS: Attagene CIS-FACTORIAL HepG2 Assay for human Vitamin D Receptor Element (VDRE) (AID 2282968); conditions: HepG2 VDRE cis-reporter transcription, actives raise or lower the signal
In short: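 Transient MRTU transfection of HepG2, 24 h compound exposure. Readout: reporter transcripts via RT-PCR and capillary electrophoresis, fluorescence. Bidirectional fit vs DMSO.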

[18] = biological target: Signal transducer and activator of transcription 3 (Homo sapiens) (UniProt P40763); assay: ATG_STAT3_CIS: Attagene CIS-FACTORIAL HepG2 Assay for human Signal Transducer and Activator of Transcription 3 (STAT3) (AID 2282963); conditions: HepG2, Attagene cis-factorial STAT3 reporter transcription; actives raise or lower the signal
Chain of Signal transducer and activator of transcription 3 (Homo sapiens) (P40763 whole entry, looked up, the tested form may be a part): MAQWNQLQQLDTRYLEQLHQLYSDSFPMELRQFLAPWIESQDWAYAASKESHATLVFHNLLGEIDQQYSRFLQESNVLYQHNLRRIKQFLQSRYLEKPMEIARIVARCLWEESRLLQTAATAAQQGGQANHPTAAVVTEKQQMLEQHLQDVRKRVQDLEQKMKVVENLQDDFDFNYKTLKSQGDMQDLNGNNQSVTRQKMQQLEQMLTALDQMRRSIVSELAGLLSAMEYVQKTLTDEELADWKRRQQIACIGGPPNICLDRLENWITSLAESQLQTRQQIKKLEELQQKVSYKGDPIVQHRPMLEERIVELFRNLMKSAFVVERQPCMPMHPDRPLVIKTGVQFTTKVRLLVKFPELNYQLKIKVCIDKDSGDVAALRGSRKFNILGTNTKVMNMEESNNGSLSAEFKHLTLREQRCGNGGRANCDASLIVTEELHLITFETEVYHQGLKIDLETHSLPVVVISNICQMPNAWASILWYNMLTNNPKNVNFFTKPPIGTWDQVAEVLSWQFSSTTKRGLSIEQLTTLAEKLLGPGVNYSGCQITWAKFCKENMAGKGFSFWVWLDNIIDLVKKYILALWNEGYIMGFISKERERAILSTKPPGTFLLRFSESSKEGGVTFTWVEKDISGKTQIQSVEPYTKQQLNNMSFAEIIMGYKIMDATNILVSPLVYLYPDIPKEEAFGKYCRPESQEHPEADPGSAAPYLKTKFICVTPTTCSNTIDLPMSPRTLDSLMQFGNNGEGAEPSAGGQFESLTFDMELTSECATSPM
In short: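 Readout: fluorescent reporter mRNA fragments resolved by capillary electrophoresis. Setup: HepG2 transfected with MRTUs reporting endogenous transcription-factor activity, dosed 24 h. Gain or loss of signal fitted bidirectionally against DMSO control.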

[19] = ATG_RORE_CIS: Attagene CIS-FACTORIAL HepG2 Assay for human RAR-related Orphan Receptor Element (RORE) (AID 2282959); conditions: HepG2 Attagene cis-factorial RORE reporter, mRNA; actives raise or lower the signal
In short: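 Multiplexed reporter assay measuring mRNA induction from a cis promoter element in transiently transfected HepG2 cells after 24 h treatment. Detection via RT-PCR and capillary electrophoresis fluorescence; DMSO serves as baseline.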

## CO[Si](C)(C)OC
[1]
  outcome: inactive
[2]
  outcome: inactive
[3]
  AC50: 184 µM (active)
[4]
  outcome: inactive
[5]
  outcome: inactive
[6]
  outcome: inactive
[7]
  outcome: inactive
[8]
  outcome: inactive
[9]
  outcome: inactive
[10]
  outcome: inactive
[11]
  outcome: inactive
[12]
  outcome: inactive
[13]
  outcome: inactive
[14]
  outcome: inactive
[15]
  outcome: inactive
[16]
  outcome: inactive

## Nc1cccc(N)n1
[1]
  outcome: inactive
[2]
  outcome: inactive
[3]
  outcome: inactive
[4]
  outcome: inactive
[5]
  outcome: inactive
[6]
  outcome: inactive
[8]
  outcome: inactive
[9]
  outcome: inactive
[10]
  outcome: inactive
[11]
  outcome: inactive
[17]
  outcome: inactive
[12]
  outcome: inactive
[14]
  outcome: inactive
[15]
  outcome: inactive
[16]
  outcome: inactive

## C=C[Si](OCCOC)(OCCOC)OCCOC
[1]
  outcome: inactive
[2]
  outcome: inactive
[3]
  AC50: 1.74 µM (active)
[4]
  outcome: inactive
[5]
  outcome: inactive
[6]
  outcome: inactive
[7]
  outcome: inactive
[18]
  outcome: inactive
[8]
  outcome: inactive
[9]
  outcome: inactive
[10]
  outcome: inactive
[11]
  outcome: inactive
[17]
  AC50: 5.92 µM (active)
[12]
  outcome: inactive
[13]
  outcome: inactive
[14]
  outcome: inactive
[15]
  outcome: inactive
[16]
  outcome: inactive

## COc1ccc(C(=O)c2ccccc2)c(O)c1
[1]
  AC50: 85.9 µM (active)
[2]
  AC50: 149 µM (active)
[3]
  AC50: 26.7 µM (active)
[4]
  AC50: 121 µM (active)
[5]
  outcome: inactive
[6]
  outcome: inactive
[7]
  outcome: inactive
[18]
  outcome: inactive
[8]
  AC50: 121 µM (active)
[9]
  outcome: inactive
[10]
  outcome: inactive
[11]
  AC50: 156 µM (active)
[13]
  AC50: 6.43 µM (active)
[14]
  outcome: inactive
[15]
  outcome: inactive
[16]
  outcome: inactive

## N=C1C=CC(=C(c2ccc(N)cc2)c2ccc(N)cc2)C=C1
[1]
  outcome: inactive
[2]
  AC50: 37.8 µM (active)
[3]
  AC50: 56.6 µM (active)
[4]
  outcome: inactive
[19]
  outcome: inactive
[5]
  outcome: inactive
[6]
  outcome: inactive
[18]
  outcome: inactive
[8]
  AC50: 81.3 µM (active)
[9]
  AC50: 26.5 µM (active)
[10]
  outcome: inactive
[11]
  outcome: inactive
[13]
  outcome: inactive
[14]
  AC50: 25.3 µM (active)
[15]
  outcome: inactive
[16]
  outcome: inactive

## O=C(OCCc1ccccc1)c1ccccc1
[1]
  outcome: inactive
[2]
  outcome: inactive
[3]
  outcome: inactive
[4]
  outcome: inactive
[19]
  outcome: inactive
[5]
  outcome: inactive
[7]
  outcome: inactive
[18]
  outcome: inactive
[8]
  outcome: inactive
[10]
  outcome: inactive
[11]
  outcome: inactive
[17]
  outcome: inactive
[12]
  outcome: inactive
[13]
  outcome: inactive
[14]
  outcome: inactive
[15]
  outcome: inactive

## CCNc1nc(NC(C)(C)C)nc(OC)n1
[1]
  outcome: inactive
[2]
  outcome: inactive
[3]
  AC50: 10.3 µM (active)
[4]
  outcome: inactive
[5]
  outcome: inactive
[6]
  outcome: inactive
[7]
  outcome: inactive
[18]
  outcome: inactive
[8]
  outcome: inactive
[10]
  outcome: inactive
[11]
  outcome: inactive
[17]
  AC50: 19.3 µM (active)
[12]
  outcome: inactive
[13]
  outcome: inactive
[14]
  outcome: inactive
[15]
  outcome: inactive
[16]
  outcome: inactive

## CCC(C)(O)CCCC(C)C (stereo not given)
[1]
  outcome: inactive
[2]
  outcome: inactive
[3]
  outcome: inactive
[4]
  outcome: inactive
[5]
  outcome: inactive
[6]
  outcome: inactive
[7]
  outcome: inactive
[18]
  outcome: inactive
[8]
  outcome: inactive
[10]
  outcome: inactive
[11]
  outcome: inactive
[12]
  outcome: inactive
[13]
  outcome: inactive
[14]
  outcome: inactive
[15]
  outcome: inactive
[16]
  outcome: inactive
